Results taken from PubChem BioAssay.
The source made the active and inactive calls.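 How the source made its calls, unless noted: active means visual image review flags a hit and inhibition of aggregation exceeds 20%; inconclusive means visual hit but inhibition at or below 20%; inactive means no hit on visual image review.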

Assays:
[1] = inhibitors of TNFa-induced NFkB p65 translocation, primary screen, imaging, HUVEC, MLSMR starter and 10KST1 sets (AID 438;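 active means inhibition above 20% together with a positive visual image hit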;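 further: compound added about 3h40 before a 20 min TNFalpha stimulation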;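 on inhibition: signal is the nuclear over cytoplasmic p65 intensity ratio per well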); conditions: HUVEC TNFa-induced p65 nuclear translocation; cell count: measured here: nuclei count (cytotoxicity indicator), at 2.08 µM; inhibition: at 2 µM, stronger effect = higher value, 0% TNFa-plus-vehicle, 100% no-TNFa wells
[2] = reduction of polyQ htt aggregates in cells – imaging, exon1htt(103Q)mCFP cells, high-content imaging, primary screen (AID 483); conditions: exon1htt(103Q)mCFP cell line, aggregate imaging, at 2 µM; inhibition of aggregation: stronger effect = higher value; nuclei count: measured here: cell count, toxicity;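 further: compound exposure lasted 3 days before fixation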;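 on nuclei count: percent of the per-plate median nuclei count of sample wells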
[3] = endothelial E-selectin expression blockers – imaging, HUVEC, immunofluorescence, MLSMR starter and 10KST1 sets, primary screen (AID 487;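 active means visually confirmed hit in the image check and inhibition above 20%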;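 on inhibition: signal is fraction of cell area covered by stained E-selectin grains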;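 on nuclei count: 100% = median nuclei count of all wells on the same plate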); conditions: HUVEC TNFalpha-induced E-selectin immunofluorescence imaging, at 2 µM; inhibition: stronger effect = higher value; nuclei count: measured here: cell number, toxicity
[4] = target: Voltage-gated potassium channel subunit beta-2 (Rattus norvegicus) (UniProt P62483); assay: inhibitors of rat Kvbeta2 reductase activity – biochemical, NADPH fluorescence, primary screen (AID 622;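 active means fluorescence slope higher than the sample average by over 3 SD, cut at about -0.22 in these data, passing the limit was not always enough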;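 further: slope of raw intensity against log time taken from 70 to 1610 s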); conditions: recombinant KvBeta, 4-cyanobenzaldehyde reduction, at 10 µM, stronger effect = higher value
Sequence of Voltage-gated potassium channel subunit beta-2 (Rattus norvegicus) (P62483 whole entry, looked up): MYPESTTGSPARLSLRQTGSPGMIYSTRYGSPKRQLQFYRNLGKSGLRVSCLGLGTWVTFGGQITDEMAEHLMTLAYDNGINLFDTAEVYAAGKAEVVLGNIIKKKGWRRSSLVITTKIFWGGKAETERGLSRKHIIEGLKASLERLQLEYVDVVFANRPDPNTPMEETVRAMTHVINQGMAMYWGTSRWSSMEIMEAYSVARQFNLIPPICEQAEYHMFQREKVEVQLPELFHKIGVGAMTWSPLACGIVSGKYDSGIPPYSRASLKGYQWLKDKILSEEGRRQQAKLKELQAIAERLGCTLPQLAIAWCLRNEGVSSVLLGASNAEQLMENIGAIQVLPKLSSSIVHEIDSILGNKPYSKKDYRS

[5] = target: Voltage-gated potassium channel subunit beta-2 (Rattus norvegicus) (UniProt P62483); assay: enhancers of rat Kvbeta2 NADPH turnover – biochemical, NADPH fluorescence, primary screen (AID 623;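 active means NADPH fluorescence slope more negative than the mean of all samples by about 3 SD, 99.7% confidence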;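 further: fluorescence intensity change per second fitted from 20 to 320 s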); conditions: Recombinant KvBeta, NADPH fluorescence decrease slope, 10 min; at 10 µM; stronger effect = lower value
[6] = target: Alpha-2C adrenergic receptor (Homo sapiens) (UniProt P18825); assay: compounds altering alpha2C-coupled GIRK flux – cell-based, HEK293 alpha2C/GIRK1/2, thallium flux, primary screen (AID 624;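 active means fluorescence slope after compound addition differing from the mean of all screened samples at 99.7% confidence, in either direction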;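 further: slope of fluorescence ratio to pre-addition baseline per second over 15 to 24 s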); conditions: thallium flux BTC fluorescence, at 10 µM, actives lie on both sides
Sequence of Alpha-2C adrenergic receptor (Homo sapiens) (P18825 whole entry, looked up): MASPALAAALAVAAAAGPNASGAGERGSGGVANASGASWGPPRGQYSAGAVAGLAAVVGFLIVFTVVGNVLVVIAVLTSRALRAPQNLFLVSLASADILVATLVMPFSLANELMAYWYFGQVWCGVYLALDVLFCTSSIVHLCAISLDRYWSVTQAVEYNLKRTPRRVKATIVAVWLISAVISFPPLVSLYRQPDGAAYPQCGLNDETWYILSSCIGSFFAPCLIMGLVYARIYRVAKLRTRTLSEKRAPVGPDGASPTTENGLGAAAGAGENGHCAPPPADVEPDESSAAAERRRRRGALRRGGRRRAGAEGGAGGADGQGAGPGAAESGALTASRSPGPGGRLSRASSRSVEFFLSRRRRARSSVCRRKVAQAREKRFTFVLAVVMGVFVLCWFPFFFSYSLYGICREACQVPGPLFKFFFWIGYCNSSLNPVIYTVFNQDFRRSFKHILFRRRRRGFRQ

[7] = blockers of RIG-like receptor reporter activation – cell-based, Sendai virus stimulus, luciferase, 10K MLSCN set, TLR/RLR signaling modifier project, primary screen (AID 602276;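 active means inhibition at or above 50% at 10 µM; inactive means inhibition below 50%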;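 further: firefly luciferase from ISG56 promoter only with Renilla not read in this screen; 0% = Sendai virus plus DMSO and 100% = medium plus DMSO without virus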); conditions: HEK293 RL24 IRF3 luciferase reporter, at 10 µM, stronger effect = higher value
[8] = TLR3 IRF3 reporter activation blockers – cell-based, poly I:C stimulus, luciferase, 10K MLSCN set, primary screen (AID 602277;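 active means inhibition of the reporter signal at or above 50%; inactive means inhibition below 50%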); conditions: HEK293-TLR3 RL24 IRF3 luciferase reporter, at 10 µM, stronger effect = higher value

SMILES	cell count [1]	inhibition [1]	inhibition of aggregation [2]	nuclei count [2] [%]	inhibition [3]	nuclei count [3] [%]	fluorescence slope [4]	NADPH fluorescence slope [5]	slope [6]	inhibition [7]	inhibition [8]
Cc1cccc(Nc2nc(N)nc(CN3CCC(C(N)=O)CC3)n2)c1C	720	-4.3% (inactive)	-5.8% (inactive)	108	-35% (inactive)	123	-0.628 (inactive)	-2.1e-05 (inactive)	0.0067 (inactive)	-22.9% (inactive)	-60.3% (inactive)
Cc1cccc(NC(=O)Cn2c(=O)n(C)c3ccccc32)c1	350	-3.7% (inactive)	2.6% (inactive)	107	-17.7% (inactive)	107	-0.417 (inactive)	9.1e-06 (inactive)	0.011 (inactive)	9.53% (inactive)	9.37% (inactive)
CC(=O)NC(Cc1ccc(C)cc1)C(=O)NC1CCN(C(=O)c2cnccn2)CC1 (stereo not drawn)	740	-1% (inactive)	22.2% (inactive)	130	-42% (inactive)	117	-0.421 (inactive)	-1.5e-05 (inactive)	0.00511 (inactive)	13.8% (inactive)	9.87% (inactive)
CCN1CCN(C(=O)Cn2ncc3ccsc3c2=O)CC1	697	-1.8% (inactive)	27.4% (inactive)	96.5	-54.3% (inactive)	120	-0.571 (inactive)	-8e-06 (inactive)	0.00578 (inactive)	3.05% (inactive)	26.3% (inactive)
c1cnc2c(SCc3ccc(-c4nnco4)cc3)cccc2c1	431	11.7% (inactive)	-3.7% (inactive)	100	-23.1% (inactive)	107	-0.586 (inactive)	-4.6e-06 (inactive)	0.00482 (inactive)	-53.9% (inactive)	-92.3% (inactive)
COC(=O)c1ccc2c(c1)C(=O)N(C1CCCCC1)C2=O	338	2.1% (inactive)	-2.4% (inactive)	107	-9.6% (inactive)	96.9	-0.443 (inactive)	-3.4e-05 (inactive)	0.00524 (inactive)	14.7% (inactive)	13.8% (inactive)
COc1ccc(CCNc2oc(COc3ccccc3Cl)nc2C#N)cc1OC	643	0.3% (inactive)	-3% (inactive)	99.9	-24.6% (inactive)	109	-0.462 (inactive)	-5.7e-05 (inactive)	0.00453 (inactive)	1.77% (inactive)	-11% (inactive)
O=C(O)c1cc(Cl)c(Cl)cc1C(=O)N1CCCC1	291	0% (inactive)	14.8% (inactive)	88.1	7% (inactive)	104	-0.311 (inactive)	4.1e-07 (inactive)	0.00644 (inactive)	9.27% (inactive)	22.8% (inactive)
Cc1cc(NC(=O)COC(=O)C2COc3ccccc3O2)no1 (stereo not drawn)	734	-5.3% (inactive)	-24.5% (inactive)	106	-15.9% (inactive)	103	-0.407 (inactive)	-7.6e-05 (inactive)	0.00343 (inactive)	7.14% (inactive)	12.6% (inactive)
N#Cc1nc(COc2ccccc2)oc1NCCCn1ccnc1	371	5.2% (inactive)	0.8% (inactive)	95.5	6.7% (inactive)	90.9	-0.629 (inactive)	-1.3e-05 (inactive)	0.00641 (inactive)	-11.6% (inactive)	-1.22% (inactive)
CC(=O)n1cc(-c2ccncc2)c2ccccc21	474	-5% (inactive)	22.9% (inactive)	69.3	-74.9% (inactive)	106	-0.57 (inactive)	-1.3e-05 (inactive)	0.00696 (inactive)	-5.39% (inactive)	11.5% (inactive)
O=C(CCn1c(=O)oc2ccccc21)N1CCN(c2ccccc2Cl)CC1	570	3.9% (inactive)	-52.3% (inactive)	22.3	26.9% (inactive)	81.9	-0.379 (inactive)	-2e-05 (inactive)	0.0037 (inactive)	49.8% (inactive)	19.6% (inactive)
CCn1cc(C(=O)N=c2sc3ccccc3n2C)c(=O)c2ccc(C)nc21	450	3.7% (inactive)	-5.2% (inactive)	107	-27.5% (inactive)	97.3	-0.361 (inactive)	-6.4e-05 (inactive)	0.00595 (inactive)	6.49% (inactive)	23% (inactive)
Cc1nc2ccc(S(=O)(=O)NCC(=O)N(C)Cc3ccco3)cc2s1	355	5.2% (inactive)	-6.5% (inactive)	95.6	-12.8% (inactive)	101	-0.503 (inactive)	-1.2e-05 (inactive)	0.00704 (inactive)	14.7% (inactive)	14.5% (inactive)
COc1ccc(N2CCN(C(=O)Cc3ccc(-n4c(=O)[nH]c5ccccc5c4=O)cc3)CC2)cc1	660	-5.8% (inactive)	-41.3% (inactive)	96.7	-103% (inactive)	103	-0.483 (inactive)	1.9e-05 (inactive)	0.00662 (inactive)	7.13% (inactive)	-1.38% (inactive)
CCOc1ccccc1-c1nc(-c2ccc(C)nc2OC)no1	404	4.8% (inactive)	-2% (inactive)	82.1	1.8% (inactive)	96.3	-0.552 (inactive)	1.8e-05 (inactive)	0.00778 (inactive)	-91.4% (inactive)	-227% (inactive)
Cc1ccc(-c2cc(C(F)F)nc(NCC3CCCO3)n2)cc1 (stereo not drawn)	647	1.4% (inactive)	15.9% (inactive)	87.5	-135% (inactive)	128	-0.524 (inactive)	1.3e-05 (inactive)	0.00547 (inactive)	-25.4% (inactive)	-60.9% (inactive)
CCN(CC)Cc1c(C(=O)OC)nnn1-c1nonc1N	476	-0.2% (inactive)	13.9% (inactive)	99.5	-18.2% (inactive)	107	-0.504 (inactive)	-0.000189 (inactive)	0.00521 (inactive)	4.14% (inactive)	14.8% (inactive)
CC(C)CC(OC(=O)c1cccs1)C(=O)NCc1ccco1 (stereo not drawn)	364	19.1% (inactive)	-9% (inactive)	91.6	2.7% (inactive)	106	-0.425 (inactive)	-2.5e-05 (inactive)	0.00495 (inactive)	6.99% (inactive)	11.5% (inactive)
COC(=O)CCC(=O)Nc1cccc(Cl)c1	205	42.5% (active)	5% (inactive)	99.2	-12.1% (inactive)	94.4	-0.593 (inactive)	-3.8e-05 (inactive)	0.00629 (inactive)	3.5% (inactive)	17.1% (inactive)
Cc1ccc(N2CCN(C(=S)c3ccc(N(C)C)cc3)CC2)cc1	411	-38.4% (inactive)	-2.2% (inactive)	85.8	-90.7% (inactive)	98.3	-0.595 (inactive)	-2.7e-05 (inactive)	0.00418 (inactive)	-12.6% (inactive)	-63.7% (inactive)
Cc1cc(C)c(C)c(OCC(=O)NCC2CCCO2)c1 (stereo not drawn)	371	-13.5% (inactive)	-15% (inactive)	97.1	-65.1% (inactive)	110	-0.521 (inactive)	-3.4e-05 (inactive)	0.0063 (inactive)	-5.32% (inactive)	21% (inactive)
COc1ccc(-c2cc(C(F)(F)F)n3nc(C(=O)N4CCOCC4)nc3n2)cc1	620	11.1% (inactive)	-19.6% (inactive)	103	41.9% (inactive)	102	-0.172 (inactive)	-5.6e-05 (inactive)	0.00494 (inactive)	10.8% (inactive)	15.3% (inactive)
COc1ccc(N2CCN(Cc3cc(=O)oc4cc(C)c(Cl)c(C)c34)CC2)cc1	604	0.3% (inactive)	8.9% (inactive)	104	19% (inactive)	93.1	-0.388 (inactive)	1.5e-05 (inactive)	0.00505 (inactive)	17.9% (inactive)	12% (inactive)
CCOC(=O)C1=C(C)N(C)C(=O)NC1c1cccc(O)c1 (stereo not drawn)	421	6.4% (inactive)	-6.7% (inactive)	99.3	-43.5% (inactive)	124	-0.259 (inactive)	-1.3e-05 (inactive)	0.00604 (inactive)	9.66% (inactive)	17.5% (inactive)
Cn1c(=O)c2c(nc(SCC(=O)NCc3ccco3)n2C)n(C)c1=O	616	1.7% (inactive)	19% (inactive)	78.5	-63.1% (inactive)	100	-0.611 (inactive)	1.2e-05 (inactive)	0.00578 (inactive)	3.04% (inactive)	5.37% (inactive)
O=C(Nc1ccc2c(c1)OCCO2)c1ccco1	337	-3.5% (inactive)	-13.9% (inactive)	118	6.1% (inactive)	102	-0.488 (inactive)	-3.7e-05 (inactive)	0.00709 (inactive)	-48.4% (inactive)	-81.4% (inactive)
CCC(CC)C(=O)Nc1cccc(C(=O)NCc2ccco2)c1	295	2.3% (inactive)	-17.4% (inactive)	107	-100% (inactive)	138	-0.428 (inactive)	-1.2e-05 (inactive)	0.00559 (inactive)	-5.68% (inactive)	-18.7% (inactive)
